# Bioassay records as filed in PubChem.
# BoNT F protease: blocks Botulinum neurotoxin F light chain protease; Multiplex microsphere protease cleavage assay, flow cytometry; 360,000 tested, 0.22% active; inhibition, % at 10 µM; in the data active means inhibition above about 35%, passing the limit was not always enough; inconclusive means no clear call, values can overlap the other calls; further: plate controls were buffer without enzyme for full effect and enzyme alone for no effect
# SSB-PriA inh: blocks PriA binding to SSB C-terminal tail; inhibition, % at 33 µM; 430,000 tested, 0.6% active; AID 1272365; AlphaScreen SSBct-PriA binding, biotinylated peptide; in the data active means inhibition mostly above about 37%, no sharp cut-off; inactive means mostly below about 20%;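 further: plate controls were negative control peptide for no effect and reference peptide for full effect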
# Anthrax LF inh2: anthrax lethal factor protease inhibition; P15917; multiplex microsphere protease cleavage assay, LF; inhibition, % at 10 µM; 360,000 tested, 0.12% active; AID 588501; further: plate controls were buffer without enzyme for full effect and enzyme alone for no effect
# BoNT-A LC inh2: inhibitors of Botulinum neurotoxin A light chain protease; multiplex microsphere protease substrate cleavage, flow cytometry; 360,000 tested, 0.17% active; AID 588499; inhibition, % at 10 µM; further: plate controls were buffer without enzyme for full effect and enzyme alone for no effect
# Autofluor counter: counter-screen for toxin protease inhibitors: compound fluorescence; compound autofluorescence counterscreen, microsphere flow cytometry; stronger effect = higher value; fluorescence intensity (test concentration not listed); 360,000 tested, 3.1% active; in the data active means fluorescence intensity above about 16000; inconclusive means no clear call, values can overlap the other calls
# MazF activator: increases E. coli MazEF RNase cleavage of RNA | FAM/BHQ RNA-DNA oligo cleavage fluorescence, 5 h | activation, % at 20 µM | 350,000 tested, 0.32% active | AID 504720; in the data active means activation above about 50%
# Target sequence (P0AE70 whole entry, looked up): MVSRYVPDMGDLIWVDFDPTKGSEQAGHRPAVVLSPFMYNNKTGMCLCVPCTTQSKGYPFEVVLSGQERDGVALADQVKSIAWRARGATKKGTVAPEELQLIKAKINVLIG
# Numbers without * were called inactive; i = inactive; ? = inconclusive; · = no result given. Hits are enriched below; roughly 3.3% of the tested compounds scored in any of these assays. Unless noted, no stated cut-off is given here; in the data, active means inhibition above about 30%; inconclusive means no clear call, values can overlap the other calls; inactive means below that.
SMILES,BoNT F protease,SSB-PriA inh,Anthrax LF inh2,BoNT-A LC inh2,Autofluor counter,MazF activator
CC(=O)c1ccc(NC(=O)CCc2c(C)nc3ncnn3c2C)cc1,-1.5,-3.6,-0.5,-0.4,5617,0.7
CNC(=S)N/N=C1\C(=O)c2cccc3cccc1c23,-413.9,·,6.5,-20.5,17615*,-2.3
Cc1[nH]c(=O)[nH]c(=O)c1CC(=O)NCc1ccc(Cl)cc1,·,-4.0,·,·,·,·
COc1ccccc1N1CCN(C(=O)Cc2cccs2)CC1,-1.2,14.8,-1.4,?,22449*,7.2
COc1ccc(C(=O)c2ccccc2C(=O)c2ccccc2)cc1,-6.8,-8.0,-5.6,0.3,3683,4.9
O=S1(=O)N=C(Nc2nncs2)c2ccccc21,2.6,-0.9,-4.1,?,22257*,0.8
COc1cc2[nH]c(=S)n(NC(=O)c3ccccc3)c(=O)c2cc1OC,-0.5,-1.1,-0.1,-1.1,16796*,7.5
COc1ccc(NC(=O)N2C[C@@H]3C[C@H](C2)c2cccc(=O)n2C3)c(OC)c1,·,0.6,·,·,·,·
Cn1cnc([N+](=O)[O-])c1Sc1ncccc1N,-1.8,-2.2,-0.7,-0.6,22024*,-8.8
CCCCC(=O)Nc1sc2c(c1C(=O)OCC)CCC(C=O)=C2Cl,6.7,·,3.5,?,21678*,·
Cc1ccc(N2CS(=O)(=O)/C(=C/N(C)C)C2=O)cc1,2.0,-8.8,-0.3,2.8,21872*,8.3
O=C(NC(=S)NNC(=O)c1ccccc1I)c1cccnc1,·,50.8,·,·,·,·
CCOC(=O)c1c(C)[nH]c(C(=O)NC2CCSc3ccccc32)c1C (configuration not stated),·,25.4,·,·,·,·
Cc1cc(NC(=O)c2sccc2S(=O)(=O)N(C)c2ccc(Cl)cc2)ccc1Br,·,-15.0,·,·,·,·
Cc1ccc(CCN2CC(C(=O)NCCCOC(C)C)CC2=O)cc1 (configuration not stated),3.8,-12.4,-3.3,3.3,21642*,4.0
Cc1nccn1CCNC(=O)c1cnn2c1OCCC2,·,-17.0,·,·,·,·
O=C(CCCSc1ccc(NC(=O)c2ccc(F)cc2)nn1)NC1CC1,·,-4.0,·,·,·,·
CC(=O)N1CC(C(=O)NCc2nc3ccccc3[nH]2)C1,·,-5.0,·,·,·,·
CCCOc1ccccc1NC(=O)CC1Nc2ccccc2NC1=O (configuration not stated),-8.3,17.2,-1.7,-5.4,21938*,-5.0
CCCc1cc(=O)[nH]c(SCc2nc3ccccc3s2)n1,1.5,-11.4,-0.1,0.8,19993*,-1.6
O=C(c1ccccc1)N1CCN(c2ccc(NCc3ccc4c(c3)OCO4)cc2)CC1,-9.8,46.2*,-15.3,-0.7,6230,-3.2
O=C(COc1ccccc1Br)NCc1ccco1,-0.2,7.8,-0.2,-0.7,16469*,-0.6
CCc1nc(C)ccc1OCC(=O)NCCCN(C)C,-1.9,-15.9,-0.8,-1.8,22619*,2.0
Cc1cc(=O)n(-c2ccc3ccccc3n2)[nH]1,-0.3,0.4,1.0,-0.3,17043*,-4.5
CCCCOc1ccccc1N1C(=O)CC(N2CCN(C(=O)OCC)CC2)C1=O (configuration not stated),·,-10.0,·,·,·,·
SMILES,BoNT F protease,SSB-PriA inh,Anthrax LF inh2,BoNT-A LC inh2,Autofluor counter,MazF activator
COc1ccc(CCNC(=S)NS(=O)(=O)c2ccc(C)cc2)cc1OC,·,-9.0,·,·,·,·
CCOC(=O)c1c(-c2ccc(F)cc2)csc1NC(=O)CSc1nnc2scc(-c3ccccc3)n12,·,-10.0,·,·,·,·
O=C(NNC(=O)c1ccco1)c1cccc(Br)c1,9.8,-3.5,5.2,4.8,5572,13.6
O=[N+]([O-])c1ccc(-[n+]2nc(-c3ccccc3)nn2-c2ccccc2)cc1,-1.5,100.5*,-16.2,-1.5,3824,1.8
Cc1cc(C)n(CC(=O)NCc2ccc(F)cc2)c(=O)c1-c1nc(-c2ccccc2)no1,·,-1.0,·,·,·,·
CCOC(=O)c1c(CN2CCCCC2)oc2ccc(O)cc12,-0.9,-4.0,-1.9,0.1,2416,10.0
Cc1ccc2c(c1)[C@@H]1CN(C)CC[C@@H]1N2C(=O)Nc1cccc(C(F)(F)F)c1,-5.4,-7.5,-2.9,-3.3,23738*,3.4
Cc1csc(NC(=O)CCCSc2nc3ccccc3s2)n1,1.8,4.0,-2.7,1.3,21652*,-0.4
CCOc1ccccc1/C=N/Nc1ccc(S(=O)(=O)Nc2ccccc2OC)cc1[N+](=O)[O-],·,i,·,·,·,·
COCc1cc(C)nc2sc(C(=O)Nc3ccccc3F)c(N)c12,26.1,-14.1,-4.6,0.0,3741,4.7
Cc1ccccc1NC(=O)N1CCCC(c2nc(-c3ccc(F)cc3)no2)C1 (configuration not stated),-4.8,-8.6,-4.3,-0.8,9980,2.8
CCCN=C1CC(C)(C)CC(=O)C1=C(O)CCCN1C(=O)c2ccccc2C1=O,·,3.4,·,·,·,·
CCOC(=O)c1ccc(N2C(=O)c3n[nH]c(C)c3C2c2ccc(OC)c(OC)c2)cc1 (configuration not stated),4.1,7.7,1.0,?,19224*,-2.6
O=C(O)CCNS(=O)(=O)c1ccc(Oc2ccccc2Cl)cc1,-1.9,-3.0,-2.8,-1.6,17172*,-8.9
Cn1c(=O)c2c(NC(=O)c3cccc(Cl)c3)ccnc2n(C)c1=O,·,-15.0,·,·,·,·
CC1CCc2sc(C(=O)NCc3ccc(F)cc3)cc2C1 (configuration not stated),-6.2,-12.9,-5.2,?,24108*,12.5
CCCN1CCCc2cc(CCNS(=O)(=O)c3cc(C)ccc3OCC)ccc21,·,71.0*,·,·,·,·
COCCn1c(=NC(=O)c2ccnn2C)sc2cccc(F)c21,·,-3.0,·,·,·,·
C=CCNCCCCOc1c(Cl)cc(C)cc1Br,·,5.3,·,·,·,11.1
Cc1oc(C(C)(C)C)cc1C(=O)Nc1cccc(C(=O)O)c1,-0.3,-10.2,-4.1,-0.5,11358,-4.9
Cc1ccc([C@H](CNC(=O)CSc2ccc(F)cc2)OCCO)cc1,·,-9.0,·,·,·,·
O=[N+]([O-])c1ccccc1/C=N/Nc1nccnc1Cl,-0.5,·,-2.5,-0.7,22518*,-4.1
COc1ccc(N(CC(=O)N2CCc3ccccc3C2)S(C)(=O)=O)cc1OC,-6.6,-13.8,-1.4,-1.5,16881*,5.5
